{"source": "paper PMC4336329", "about": "(PLoS ONE, 2015)", "note": "The whole screen tested about 310,000 compounds, of which about 14,000 (4.5%) showed an effect of 50% or more. Effects have a minus sign here. Only a selection was taken, and strong results are over-represented in it overall.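 Note: peak tail current of the secondary pulse compared with the same well before compound.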", "data": [{"molecular_target": "human ether-à-go-go-related gene (hERG) potassium channel (human, UniProt Q12809)", "sequence (Q12809 whole entry, looked up)": "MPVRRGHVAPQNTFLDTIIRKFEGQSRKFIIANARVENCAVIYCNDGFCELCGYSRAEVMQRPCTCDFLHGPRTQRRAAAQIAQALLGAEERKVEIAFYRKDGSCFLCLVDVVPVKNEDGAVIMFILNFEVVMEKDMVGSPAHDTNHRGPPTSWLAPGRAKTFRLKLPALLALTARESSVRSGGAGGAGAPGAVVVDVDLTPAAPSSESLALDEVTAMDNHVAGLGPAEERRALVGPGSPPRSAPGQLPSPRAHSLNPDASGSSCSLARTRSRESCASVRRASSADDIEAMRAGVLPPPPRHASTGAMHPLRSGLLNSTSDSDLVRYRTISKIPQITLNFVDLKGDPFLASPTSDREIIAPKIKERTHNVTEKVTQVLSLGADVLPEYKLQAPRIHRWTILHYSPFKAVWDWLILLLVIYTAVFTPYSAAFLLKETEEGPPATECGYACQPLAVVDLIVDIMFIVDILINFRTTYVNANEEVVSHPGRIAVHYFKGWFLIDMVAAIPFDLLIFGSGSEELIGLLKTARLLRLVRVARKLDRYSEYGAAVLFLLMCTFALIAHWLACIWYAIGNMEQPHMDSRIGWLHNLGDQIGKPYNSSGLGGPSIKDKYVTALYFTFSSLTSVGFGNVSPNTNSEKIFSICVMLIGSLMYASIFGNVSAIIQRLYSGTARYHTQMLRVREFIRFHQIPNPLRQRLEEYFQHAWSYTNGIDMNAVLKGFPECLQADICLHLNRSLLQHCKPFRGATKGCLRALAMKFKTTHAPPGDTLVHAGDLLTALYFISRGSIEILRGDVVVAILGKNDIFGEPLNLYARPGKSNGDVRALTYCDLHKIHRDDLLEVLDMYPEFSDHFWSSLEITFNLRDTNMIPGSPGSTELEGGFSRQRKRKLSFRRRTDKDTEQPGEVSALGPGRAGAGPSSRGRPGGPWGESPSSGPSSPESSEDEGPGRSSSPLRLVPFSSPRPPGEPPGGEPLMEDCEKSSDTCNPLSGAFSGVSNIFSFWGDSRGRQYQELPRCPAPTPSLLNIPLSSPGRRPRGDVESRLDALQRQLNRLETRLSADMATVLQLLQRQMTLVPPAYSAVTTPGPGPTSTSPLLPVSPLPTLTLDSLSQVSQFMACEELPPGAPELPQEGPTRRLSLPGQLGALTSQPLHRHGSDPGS", "experiment": "primary screen, population patch clamp on CHO cells stably expressing hERG; higher = less effect of the substance", "units": {"hERG current change (%, negative = inhibition) at 10uM": "%"}, "values": [{"smiles": "Cc1ccc(C(=O)CCC(=O)N2CCC(C(N)=O)CC2)cc1", "hERG current change (%, negative = inhibition) at 10uM": 32}, {"smiles": "CCC(C)(C)n1nnnc1C(c1ccc2ncccc2c1)N1CCN2CCCC2C1", "note": "(stereo not shown)", "hERG current change (%, negative = inhibition) at 10uM": -10.8}, {"smiles": "COc1cccc(CC(=O)OCC(=O)N(C)CC(=O)Nc2ccc(F)cc2)c1", "hERG current change (%, negative = inhibition) at 10uM": -9.44}, {"smiles": "CC(C(=O)OCC(=O)Nc1ccc(S(=O)(=O)N2CCCCC2)cc1)N1C(=O)c2ccccc2C1=O", "note": "(stereo not shown)", "hERG current change (%, negative = inhibition) at 10uM": -16.4}, {"smiles": "O=C(NCCc1nc2ccccc2[nH]1)c1ccc([N+](=O)[O-])cc1", "hERG current change (%, negative = inhibition) at 10uM": -56.8}, {"smiles": "CCN(CC(=O)NCc1ccc(F)cc1)C(=O)c1ccc(C)o1", "hERG current change (%, negative = inhibition) at 10uM": 6.13}, {"smiles": "CCn1cc(CN2CCC(n3nccc3NC(=O)C3CCCC3)CC2)cn1", "hERG current change (%, negative = inhibition) at 10uM": -6.15}, {"smiles": "O=C(O)C(=O)O.O=C(c1ccccc1)c1ccc(OCC(O)CNCc2cccc(Cl)c2)cc1", "note": "(stereo not shown)", "hERG current change (%, negative = inhibition) at 10uM": -60.3}, {"smiles": "CCC(C)NC(=O)CSC1=Nc2ccccc2C2=NC(CCC(=O)NCc3ccco3)C(=O)N12", "note": "(stereo not shown)", "hERG current change (%, negative = inhibition) at 10uM": -1.01}, {"smiles": "O=C(NC(Cc1ccccc1)C(=O)O)/C(=C\\c1cccc([N+](=O)[O-])c1)NC(=O)c1ccco1", "note": "(stereo not shown)", "hERG current change (%, negative = inhibition) at 10uM": 28.4}, {"smiles": "CCOc1ccc(C(=O)CN2CCN(S(=O)(=O)c3ccc(OC)cc3)CC2)cc1", "hERG current change (%, negative = inhibition) at 10uM": -61.7}, {"smiles": "Cc1occc1C(=O)N1CCCC(Nc2ccc(F)cc2)C1", "note": "(stereo not shown)", "hERG current change (%, negative = inhibition) at 10uM": -3.68}, {"smiles": "COc1cc(NC(=O)Cc2ccccc2)cc(OC)c1", "hERG current change (%, negative = inhibition) at 10uM": -4.79}, {"smiles": "COc1ccc(C(=O)Cn2nc(CNc3ccc(Br)cc3)[n+]3c2CCCCC3)cc1.[Br-]", "hERG current change (%, negative = inhibition) at 10uM": 15.4}, {"smiles": "CCOC(=O)N1CCN(CCC(=O)c2ccc(Br)cc2)CC1.Cl", "hERG current change (%, negative = inhibition) at 10uM": -64.6}, {"smiles": "O=C(Nc1cc(=O)[nH]c2nc(-c3ccccc3)nn12)c1ccccc1Cl", "hERG current change (%, negative = inhibition) at 10uM": 15.3}, {"smiles": "Cc1c(C=O)c2ccccc2n1Cc1ccccc1", "hERG current change (%, negative = inhibition) at 10uM": -2.16}, {"smiles": "CCOC(=O)C1=C2SCCN2C(=O)C(C#N)C1(C)C", "note": "(stereo not shown)", "hERG current change (%, negative = inhibition) at 10uM": 7.34}, {"smiles": "CC(C)(C)[C@]1(O)CCN2C[C@H]3c4ccccc4CCc4cccc(c43)[C@@H]2C1.Cl", "hERG current change (%, negative = inhibition) at 10uM": -78.3}, {"smiles": "O=P(c1ccccc1)(c1ccccc1)c1nc(-c2ccccc2)oc1N1CCOCC1", "hERG current change (%, negative = inhibition) at 10uM": -20.5}, {"smiles": "CCN1CCN(CC2COc3ccccc3O2)CC1.Cl", "note": "(stereo not shown)", "hERG current change (%, negative = inhibition) at 10uM": -4.7}, {"smiles": "O=C(NCc1ccco1)c1c2c(nc3ccccc13)CCC2", "hERG current change (%, negative = inhibition) at 10uM": -24.8}, {"smiles": "COc1ccc(S(=O)(=O)N2CCN(Cc3c[nH]c4ccccc34)CC2)cc1", "hERG current change (%, negative = inhibition) at 10uM": -24.9}, {"smiles": "COc1ccc(OCc2n[nH]c(=S)n2-c2ccc(C)cc2)cc1", "hERG current change (%, negative = inhibition) at 10uM": 0.659}, {"smiles": "O=C(C1CCC1)N1CCC(O)(c2cccc(F)c2)CC1", "hERG current change (%, negative = inhibition) at 10uM": 14.6}, {"smiles": "Cc1nnc(SCC(=O)Nc2cccc(N)c2)n1-c1ccccc1", "hERG current change (%, negative = inhibition) at 10uM": -10.1}, {"smiles": "Cc1cc(N2CCCC(C(=O)Nc3cccc(Cl)c3)C2)n2ncnc2n1", "note": "(stereo not shown)", "hERG current change (%, negative = inhibition) at 10uM": -38}, {"smiles": "Cc1ccc(S(=O)(=O)N2CCOCC2)cc1NC(=O)CSc1nnc2cc(C)c3ccccc3n12", "hERG current change (%, negative = inhibition) at 10uM": -61.8}, {"smiles": "COC(=O)c1c(NC(=S)NN2CCOCC2)sc2c1CCCC2", "hERG current change (%, negative = inhibition) at 10uM": 8.03}, {"smiles": "CC(=NCCCn1ccnc1)c1c(C)[nH]n(-c2ccc([N+](=O)[O-])cc2)c1=O", "hERG current change (%, negative = inhibition) at 10uM": -69.3}, {"smiles": "Cc1cc(N2CCCCC2)nc2c(C)cccc12", "hERG current change (%, negative = inhibition) at 10uM": 15}, {"smiles": "Cn1c(N)c(C(=O)COC(=O)CCC2CCCC2)c(=O)n(C)c1=O", "hERG current change (%, negative = inhibition) at 10uM": -43.3}, {"smiles": "CCC(C)(C)NC(=O)Cn1c(-c2ccc(C)cc2)noc1=O", "hERG current change (%, negative = inhibition) at 10uM": 13.5}, {"smiles": "Cc1ccc(C(=O)N/C(=C\\c2ccc(Cl)cc2)C(=O)NCCN2CCOCC2)cc1", "hERG current change (%, negative = inhibition) at 10uM": -75.1}, {"smiles": "CN(C(=O)COC(=O)c1cn(C)c2ccccc12)C1CCCCC1", "hERG current change (%, negative = inhibition) at 10uM": 6.55}, {"smiles": "COc1ccc(CCC(C)N2CCC(CO)(Cc3ccccc3)CC2)cc1", "note": "(stereo not shown)", "hERG current change (%, negative = inhibition) at 10uM": -73.4}, {"smiles": "CCN(CC)CCOC(=O)c1ccc(N)cc1.Cl", "hERG current change (%, negative = inhibition) at 10uM": 2.06}, {"smiles": "CCc1cccc(NC2c3ccccc3C(=O)N2c2cccnc2)c1", "note": "(stereo not shown)", "hERG current change (%, negative = inhibition) at 10uM": -10.2}, {"smiles": "CCCCn1c(SCn2nnc3ccccc3c2=O)nc2cc(S(N)(=O)=O)ccc21", "hERG current change (%, negative = inhibition) at 10uM": -34.5}, {"smiles": "O=C(COc1ccccc1)Nc1cccc(-c2nc3cc4ccccc4cc3[nH]2)c1", "hERG current change (%, negative = inhibition) at 10uM": -9.82}, {"smiles": "CCCC(C)NC(=O)Cc1ccccc1[N+](=O)[O-]", "note": "(stereo not shown)", "hERG current change (%, negative = inhibition) at 10uM": 2.52}, {"smiles": "COc1ccccc1N1CCN(Cc2cc(=O)c(OCC(=O)Nc3ccccc3)co2)CC1", "hERG current change (%, negative = inhibition) at 10uM": 25.5}, {"smiles": "Cc1ccc(NC(=O)/C=C/c2ccc3c(c2)OCO3)cc1S(=O)(=O)N1CCOCC1", "hERG current change (%, negative = inhibition) at 10uM": -13}, {"smiles": "O=C(O)C1(c2ccccc2)CCN(S(=O)(=O)c2cccs2)CC1", "hERG current change (%, negative = inhibition) at 10uM": 5.95}, {"smiles": "CCOC(=O)C1(CCc2ccccc2)CCN(C2Cc3ccccc3C2)CC1", "hERG current change (%, negative = inhibition) at 10uM": -64.8}, {"smiles": "CCOC(=O)c1cc(-c2nnc(SCC(=O)Nc3ccc(F)cc3)o2)c(C)nc1C", "hERG current change (%, negative = inhibition) at 10uM": 7.9}, {"smiles": "CC(C)C[C@@H]1NC(=O)[C@H](CO)NC(=O)c2cc([N+](=O)[O-])cc(I)c2OCC[C@@H](C(N)=O)NC1=O", "hERG current change (%, negative = inhibition) at 10uM": 2.3}, {"smiles": "COc1ccc(NC(=O)CC2C(=O)N(c3cccc(OC)c3)C(=O)N2C2CCCCC2)cc1", "note": "(stereo not shown)", "hERG current change (%, negative = inhibition) at 10uM": 13.4}, {"smiles": "NN/C(=C\\[N+](=O)[O-])Nc1ccc(Cl)cc1", "hERG current change (%, negative = inhibition) at 10uM": 13.6}]}]}
